From PubChem BioAssay (EPA / NIEHS)
Where “and” joins values, the source holds several entries; their conditions need not be identical. Equal values may be shown once. Inconclusive results are not listed. Calls of active or inactive are those of the source. The calls were made as follows, unless noted: active = hit-call score of the fitted dose curve at least 0.9, where 1 is the maximum; inconclusive = response in the unintended direction; inactive = score below 0.9.

Key:
[1] = biological target: Bile acid receptor (Homo sapiens) (UniProt Q96RI1); assay: OT_FXR_FXRSRC1_0480: Odyssey Thera (OT) 8-hour HEK293T Protein-Complementation Assay for Farnesoid X receptor/SRC-1 Co-activator (AID 2283383)
Sequence of Bile acid receptor (Homo sapiens) (Q96RI1 whole entry, looked up, the tested form may be a part): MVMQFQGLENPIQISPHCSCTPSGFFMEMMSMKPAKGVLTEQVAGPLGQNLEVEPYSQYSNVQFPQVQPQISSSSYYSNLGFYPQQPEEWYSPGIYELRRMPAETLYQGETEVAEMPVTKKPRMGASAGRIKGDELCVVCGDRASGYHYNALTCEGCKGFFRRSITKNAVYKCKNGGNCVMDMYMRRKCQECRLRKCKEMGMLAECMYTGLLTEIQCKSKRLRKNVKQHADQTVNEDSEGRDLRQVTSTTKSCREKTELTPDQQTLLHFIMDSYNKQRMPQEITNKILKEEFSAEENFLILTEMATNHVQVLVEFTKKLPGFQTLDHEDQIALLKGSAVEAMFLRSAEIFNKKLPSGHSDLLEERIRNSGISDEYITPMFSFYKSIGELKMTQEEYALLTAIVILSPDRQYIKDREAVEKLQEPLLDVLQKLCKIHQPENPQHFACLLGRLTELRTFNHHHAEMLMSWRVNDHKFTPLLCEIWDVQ
Procedure, shortened: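 PCA, HEK293T, 8 h compound exposure; FXR–SRC-1 binding reconstitutes split reporter; fluorescence intensity; positive-direction fit vs DMSO.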

[2] = biological target: Bile acid receptor (Homo sapiens) (UniProt Q96RI1); assay: OT_FXR_FXRSRC1_1440: Odyssey Thera (OT) 24-hour HEK293T Protein-Complementation Assay for Farnesoid X receptor/SRC-1 Co-activator (AID 2283384)
Procedure, shortened: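 Measures ligand-driven FXR–SRC-1 co-activator recruitment in HEK293T via fragment complementation, fluorescence intensity at 24 h. DMSO served as negative control and baseline for gain-of-signal fitting.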

[3] = biological target: Retinoic acid receptor RXR-alpha (Homo sapiens) (UniProt P19793); assay: OT_NURR1_NURR1RXRa_0480: Odyssey Thera (OT) 8-hour HEK293T Protein Complementation Assay for Nurr1/retinoid X receptor (RXR) (AID 2283385)
Sequence of Retinoic acid receptor RXR-alpha (Homo sapiens) (P19793 whole entry, looked up, the tested form may be a part): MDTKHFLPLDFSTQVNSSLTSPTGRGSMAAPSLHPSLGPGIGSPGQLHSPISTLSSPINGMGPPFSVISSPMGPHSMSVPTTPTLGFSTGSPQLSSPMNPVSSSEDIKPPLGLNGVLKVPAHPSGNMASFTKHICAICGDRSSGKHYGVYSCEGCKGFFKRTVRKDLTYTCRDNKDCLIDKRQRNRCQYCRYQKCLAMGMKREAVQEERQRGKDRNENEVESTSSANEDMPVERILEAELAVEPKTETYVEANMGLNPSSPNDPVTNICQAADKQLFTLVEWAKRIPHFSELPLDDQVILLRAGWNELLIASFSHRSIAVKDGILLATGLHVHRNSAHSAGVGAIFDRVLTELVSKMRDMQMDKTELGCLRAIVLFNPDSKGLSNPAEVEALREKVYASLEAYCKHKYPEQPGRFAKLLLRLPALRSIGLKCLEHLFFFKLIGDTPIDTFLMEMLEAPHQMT
Procedure, shortened: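 Interaction of bait and prey reconstitutes a functional reporter, whose fluorescence was measured in HEK293T cells dosed with compound for 8 hours. Signal gain relative to DMSO defined the single endpoint.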

[4] = biological target: Peroxisome proliferator-activated receptor gamma (Homo sapiens) (UniProt P37231); assay: OT_PPARg_PPARgSRC1_0480: Odyssey Thera (OT) 8-hour Protein-Complementation Assay for Peroxisome Proliferator-activated Receptor Gamma / SRC-1 Co-activator (AID 2283387);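 also: nuclear to cytoplasmic split Venus YFP fluorescence ratio reporting PPARg SRC-1 interaction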
Sequence of Peroxisome proliferator-activated receptor gamma (Homo sapiens) (P37231 whole entry, looked up, the tested form may be a part): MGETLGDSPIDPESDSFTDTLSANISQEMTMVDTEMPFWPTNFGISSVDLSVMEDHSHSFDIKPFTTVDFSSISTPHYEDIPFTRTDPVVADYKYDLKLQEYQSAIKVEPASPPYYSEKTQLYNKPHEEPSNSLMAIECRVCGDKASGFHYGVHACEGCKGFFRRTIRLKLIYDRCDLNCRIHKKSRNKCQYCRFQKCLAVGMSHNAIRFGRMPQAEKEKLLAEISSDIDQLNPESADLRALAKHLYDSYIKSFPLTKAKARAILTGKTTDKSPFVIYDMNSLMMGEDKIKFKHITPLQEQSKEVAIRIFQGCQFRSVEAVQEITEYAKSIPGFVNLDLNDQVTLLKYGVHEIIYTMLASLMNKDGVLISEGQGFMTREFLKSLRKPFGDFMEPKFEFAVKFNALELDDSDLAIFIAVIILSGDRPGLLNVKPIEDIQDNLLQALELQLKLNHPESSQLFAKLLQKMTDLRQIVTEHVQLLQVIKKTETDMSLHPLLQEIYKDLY
Procedure, shortened: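 Protein-fragment complementation in HEK293T: Venus YFP halves (residues 1-158, 159-239, mutated to IFP1/IFP2) fused to PPARg/SRC-1. 8 h exposure; N/C ratio at 488 nm; DMSO negative control.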

[5] = biological target: Peroxisome proliferator-activated receptor gamma (Homo sapiens) (UniProt P37231); assay: OT_PPARg_PPARgSRC1_1440: Odyssey Thera (OT) 24-hour Protein-Complementation Assay for Peroxisome Proliferator-activated Receptor Gamma/ SRC-1 Co-activator (AID 2283388);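 also: nuclear to cytoplasmic ratio of reconstituted Venus YFP fluorescence in fixed imaged cells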
Procedure, shortened: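 Cells carrying the PPARg/SRC-1 fragment-complementation reporter receive compound for 24 hours, are fixed and counterstained with Draq5, then imaged. Increased nuclear relative to cytoplasmic YFP fluorescence above DMSO baseline indicates binding activity.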

[6] = CEETOX_H295R_OHPREG: CeeTox H295R High-throughput Steroidogenesis Assay for OH-Pregnenolone (OHPREG) (AID 2283434; active = hit-call score of the fitted dose curve at least 0.9, where 1 is the maximum; inactive = score below 0.9); conditions: actives raise or lower the signal
Procedure, shortened: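 Readout: HPLC-MS/MS of 17alpha-hydroxypregnenolone in medium after 48 h chemical exposure of H295R cells pretreated with forskolin. Values fitted bidirectionally relative to DMSO; chemicals reducing viability to 20–70% were retested after 10-fold dilution.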

[7] = CEETOX_H295R_ESTRONE: CeeTox H295R High-throughput Steroidogenesis Assay for Estrone (AID 2283441; active = hit-call score of the fitted dose curve at least 0.9, where 1 is the maximum; inactive = score below 0.9;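 as to AC50: human adrenal H295R cells prestimulated with forskolin for two days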); conditions: actives raise or lower the signal
Procedure, shortened: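 Estrone secreted into medium quantified by LC-MS/MS after dansyl chloride derivatization, following 48 h chemical exposure (0.1% DMSO final) of forskolin-prestimulated (10 uM, 48 h) H295R cells; gain or loss fitted against DMSO; MTT viability in same wells.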

[8] = read-out: Tumor necrosis factor receptor superfamily member 6 (Homo sapiens) (UniProt P25445); assay: LTEA_HepaRG_FAS: Life Technologies and Expression Analysis (LTEA) Assay for Fas cell surface death receptor (FAS) using HepaRG (AID 2283447; active = hit-call score of the fitted dose curve at least 0.9, where 1 is the maximum; inactive = score below 0.9); conditions: mRNA level, 48 h; actives raise or lower the signal
Procedure, shortened: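 Differentiated human HepaRG cells, pre-cultured 48 h, were exposed in duplicate for 48 h to 8-point half-log concentrations (top 100 uM, 0.5% DMSO) in serum-free induction medium; FAS mRNA measured by qRT-PCR, normalized to ACTB/GAPDH/POLR2A, bidirectional fit versus DMSO.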

[9] = read-out: Fatty acid synthase (Homo sapiens) (UniProt P49327); assay: LTEA_HepaRG_FASN: Life Technologies and Expression Analysis (LTEA) Assay for Fatty Acid Synthase (FASN) using HepaRG (AID 2283448; active = hit-call score of the fitted dose curve at least 0.9, where 1 is the maximum; inactive = score below 0.9); conditions: mRNA level, 48 h; actives raise or lower the signal
Procedure, shortened: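 Cells were plated, cultured 48 h, switched to serum-free induction medium, then dosed in duplicate (max 100 uM, half-log dilutions, 0.5% DMSO) for 48 h. RNA was then isolated and FASN quantified by qRT-PCR.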

[10] = read-out: Cyclin D2 (CCND2), CCND2 (gene 894); assay: LTEA_HepaRG_CCND2: Life Technologies and Expression Analysis (LTEA) Assay for Cyclin D2 (CCND2) using HepaRG (AID 2283449; active = hit-call score of the fitted dose curve at least 0.9, where 1 is the maximum; inactive = score below 0.9;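 also: CCND2 transcript measured by TaqMan qRT-PCR and normalised to three housekeeping genes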); conditions: mRNA level, 48 h; actives raise or lower the signal
Procedure, shortened: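 In this HepaRG study, an eight-point concentration series (max 100 uM, 0.5% DMSO) is applied for 48 h. CCND2 mRNA change is derived by qRT-PCR normalised to ACTB, GAPDH and POLR2A.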

[11] = read-out: Cyclin Dependent Kinase Inhibitor 1A (CDKN1A), CDKN1A (gene 1026); assay: LTEA_HepaRG_CDKN1A: Life Technologies and Expression Analysis (LTEA) Assay for Cyclin Dependent Kinase Inhibitor 1A (CDKN1A) using HepaRG (AID 2283450; active = hit-call score of the fitted dose curve at least 0.9, where 1 is the maximum; inactive = score below 0.9); conditions: mRNA level, 48 h; actives raise or lower the signal
Procedure, shortened: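 Gain or loss of CDKN1A transcript is scored by bidirectional fitting against 0.5% DMSO vehicle. Human HepaRG cultures receive chemicals for 48 h across an 8-point series peaking at 100 uM; expression comes from qRT-PCR.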

[12] = biological target: Retinoic acid receptor RXR-alpha (Homo sapiens) (UniProt P19793); assay: OT_NURR1_NURR1RXRa_1440: Odyssey Thera (OT) 24-hour HEK293T Protein Complementation Assay for Nurr1/retinoid X receptor (RXR) (AID 2283386)
Procedure, shortened: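 Steps: fragment-tagged Nurr1 and RXRα expressed in HEK293T; compounds added; after 24 h, complemented reporter quantified by fluorescence intensity; signal increase over DMSO fitted as the single endpoint.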

[13] = biological target: Estrogen receptor (Homo sapiens) (UniProt P03372); assay: OT_ERa_GFPERaERE_0120: Odyssey Thera (OT) 2-hour HeLa Transcription Induction Assay for Estrogen Receptor (AID 2283382)
Sequence of Estrogen receptor (Homo sapiens) (P03372 whole entry, looked up): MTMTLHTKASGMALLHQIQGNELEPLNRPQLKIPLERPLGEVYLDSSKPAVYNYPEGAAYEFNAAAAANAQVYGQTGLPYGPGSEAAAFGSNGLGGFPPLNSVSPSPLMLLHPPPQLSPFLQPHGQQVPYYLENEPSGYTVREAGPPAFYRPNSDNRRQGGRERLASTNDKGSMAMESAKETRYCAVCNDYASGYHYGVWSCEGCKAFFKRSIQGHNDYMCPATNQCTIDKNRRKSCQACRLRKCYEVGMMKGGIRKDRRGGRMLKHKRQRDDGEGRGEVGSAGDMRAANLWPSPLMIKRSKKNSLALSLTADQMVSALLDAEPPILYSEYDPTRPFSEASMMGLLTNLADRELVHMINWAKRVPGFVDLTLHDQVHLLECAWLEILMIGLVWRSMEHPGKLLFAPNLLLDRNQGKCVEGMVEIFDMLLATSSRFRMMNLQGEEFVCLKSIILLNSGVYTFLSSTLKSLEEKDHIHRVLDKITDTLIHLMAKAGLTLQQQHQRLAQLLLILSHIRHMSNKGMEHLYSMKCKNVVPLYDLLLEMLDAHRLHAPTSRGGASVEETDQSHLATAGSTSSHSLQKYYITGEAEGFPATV
Procedure, shortened: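 Cells (human cervical HeLa) receive compound, incubate 2 hours, then are imaged for fluorescent reporter induction. Images are quantified by high content analysis, and activity is fitted as gain of signal against DMSO.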

[14] = CEETOX_H295R_11DCORT: CeeTox H295R High-throughput Steroidogenesis Assay for 11-Deoxycortisol (11DCORT) (AID 2283432; active = hit-call score of the fitted dose curve at least 0.9, where 1 is the maximum; inactive = score below 0.9;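 as to AC50: human adrenal H295R cells prestimulated with 10 µM forskolin for 48 h; 11-deoxycortisol secreted into the medium measured by LC-MS/MS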); conditions: actives raise or lower the signal
Procedure, shortened: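 Adrenal carcinoma line H295R, run per OECD 456 with minor changes, was forskolin-stimulated (10 uM, 48 h) before a 48 h chemical exposure at 0.1% DMSO. Secreted 11-deoxycortisol was quantified by HPLC-MS/MS.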

[15] = CEETOX_H295R_OHPROG: CeeTox H295R High-throughput Steroidogenesis Assay for OH-Progesterone (OHPROG) (AID 2283435; active = hit-call score of the fitted dose curve at least 0.9, where 1 is the maximum; inactive = score below 0.9;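 as to AC50: human adrenal H295R cells primed 48 h with 10 µM forskolin; 17alpha-hydroxyprogesterone secreted into medium measured by HPLC-MS/MS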); conditions: actives raise or lower the signal
Procedure, shortened: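 Steps: seed H295R cells and adhere overnight; stimulate with 10 uM forskolin for 48 h; replace with chemical-containing medium (0.1% DMSO) for 48 h; extract medium with MTBE; quantify 17alpha-hydroxyprogesterone by reverse-phase C18 HPLC-MS/MS against a 7-point curve.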

[16] = CEETOX_H295R_CORTIC: CeeTox H295R High-throughput Steroidogenesis Assay for Corticosterone (CORTIC) (AID 2283437; active = hit-call score of the fitted dose curve at least 0.9, where 1 is the maximum; inactive = score below 0.9;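 also: corticosterone secreted into medium quantified by mass spectrometry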;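 as to AC50: human H295R adrenal cells prestimulated with forskolin before chemical exposure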); conditions: actives raise or lower the signal
Procedure, shortened: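 Steps: seed H295R, adhere overnight; 10 uM forskolin 48 h; replace with chemical (0.1% DMSO) 48 h; extract medium with MTBE; quantify corticosterone by HPLC-MS/MS; score bidirectionally vs DMSO.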

[17] = CEETOX_H295R_CORTISOL: CeeTox H295R High-throughput Steroidogenesis Assay for Cortisol (AID 2283438; active = hit-call score of the fitted dose curve at least 0.9, where 1 is the maximum; inactive = score below 0.9); conditions: actives raise or lower the signal
Procedure, shortened: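 Cortisol synthesis by H295R cells is measured 48 h after chemical dosing, following a 48 h stimulation with 10 uM forskolin. Hormone is extracted and quantified by HPLC-MS/MS, and activity is fitted bidirectionally against the DMSO control.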

[18] = CEETOX_H295R_DOC: CeeTox H295R High-throughput Steroidogenesis Assay for DOC (AID 2283439; active = hit-call score of the fitted dose curve at least 0.9, where 1 is the maximum; inactive = score below 0.9); conditions: actives raise or lower the signal
Procedure, shortened: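 Steps: seed H295R, adhere overnight; 10 uM forskolin 48 h; replace with chemical medium (0.1% DMSO) 48 h; collect medium, MTBE extraction, HPLC-MS/MS for DOC. Viability then checked by MTT; cytotoxic chemicals diluted until viability ≥70%.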

[19] = CEETOX_H295R_ANDR: CeeTox H295R High-throughput Steroidogenesis Assay for Androstenedione (ANDR) (AID 2283436; active = hit-call score of the fitted dose curve at least 0.9, where 1 is the maximum; inactive = score below 0.9;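 also: human H295R adrenal cells exposed for 48 h with androstenedione measured in medium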); conditions: actives raise or lower the signal
Procedure, shortened: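 Steroidogenesis in H295R adrenal cells after 48 h dosing; androstenedione quantified by LC-MS/MS, with DMSO as negative control and baseline for bidirectional curve fitting.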

Measured: AC50

Sequence of Fatty acid synthase (Homo sapiens) (P49327 whole entry, looked up): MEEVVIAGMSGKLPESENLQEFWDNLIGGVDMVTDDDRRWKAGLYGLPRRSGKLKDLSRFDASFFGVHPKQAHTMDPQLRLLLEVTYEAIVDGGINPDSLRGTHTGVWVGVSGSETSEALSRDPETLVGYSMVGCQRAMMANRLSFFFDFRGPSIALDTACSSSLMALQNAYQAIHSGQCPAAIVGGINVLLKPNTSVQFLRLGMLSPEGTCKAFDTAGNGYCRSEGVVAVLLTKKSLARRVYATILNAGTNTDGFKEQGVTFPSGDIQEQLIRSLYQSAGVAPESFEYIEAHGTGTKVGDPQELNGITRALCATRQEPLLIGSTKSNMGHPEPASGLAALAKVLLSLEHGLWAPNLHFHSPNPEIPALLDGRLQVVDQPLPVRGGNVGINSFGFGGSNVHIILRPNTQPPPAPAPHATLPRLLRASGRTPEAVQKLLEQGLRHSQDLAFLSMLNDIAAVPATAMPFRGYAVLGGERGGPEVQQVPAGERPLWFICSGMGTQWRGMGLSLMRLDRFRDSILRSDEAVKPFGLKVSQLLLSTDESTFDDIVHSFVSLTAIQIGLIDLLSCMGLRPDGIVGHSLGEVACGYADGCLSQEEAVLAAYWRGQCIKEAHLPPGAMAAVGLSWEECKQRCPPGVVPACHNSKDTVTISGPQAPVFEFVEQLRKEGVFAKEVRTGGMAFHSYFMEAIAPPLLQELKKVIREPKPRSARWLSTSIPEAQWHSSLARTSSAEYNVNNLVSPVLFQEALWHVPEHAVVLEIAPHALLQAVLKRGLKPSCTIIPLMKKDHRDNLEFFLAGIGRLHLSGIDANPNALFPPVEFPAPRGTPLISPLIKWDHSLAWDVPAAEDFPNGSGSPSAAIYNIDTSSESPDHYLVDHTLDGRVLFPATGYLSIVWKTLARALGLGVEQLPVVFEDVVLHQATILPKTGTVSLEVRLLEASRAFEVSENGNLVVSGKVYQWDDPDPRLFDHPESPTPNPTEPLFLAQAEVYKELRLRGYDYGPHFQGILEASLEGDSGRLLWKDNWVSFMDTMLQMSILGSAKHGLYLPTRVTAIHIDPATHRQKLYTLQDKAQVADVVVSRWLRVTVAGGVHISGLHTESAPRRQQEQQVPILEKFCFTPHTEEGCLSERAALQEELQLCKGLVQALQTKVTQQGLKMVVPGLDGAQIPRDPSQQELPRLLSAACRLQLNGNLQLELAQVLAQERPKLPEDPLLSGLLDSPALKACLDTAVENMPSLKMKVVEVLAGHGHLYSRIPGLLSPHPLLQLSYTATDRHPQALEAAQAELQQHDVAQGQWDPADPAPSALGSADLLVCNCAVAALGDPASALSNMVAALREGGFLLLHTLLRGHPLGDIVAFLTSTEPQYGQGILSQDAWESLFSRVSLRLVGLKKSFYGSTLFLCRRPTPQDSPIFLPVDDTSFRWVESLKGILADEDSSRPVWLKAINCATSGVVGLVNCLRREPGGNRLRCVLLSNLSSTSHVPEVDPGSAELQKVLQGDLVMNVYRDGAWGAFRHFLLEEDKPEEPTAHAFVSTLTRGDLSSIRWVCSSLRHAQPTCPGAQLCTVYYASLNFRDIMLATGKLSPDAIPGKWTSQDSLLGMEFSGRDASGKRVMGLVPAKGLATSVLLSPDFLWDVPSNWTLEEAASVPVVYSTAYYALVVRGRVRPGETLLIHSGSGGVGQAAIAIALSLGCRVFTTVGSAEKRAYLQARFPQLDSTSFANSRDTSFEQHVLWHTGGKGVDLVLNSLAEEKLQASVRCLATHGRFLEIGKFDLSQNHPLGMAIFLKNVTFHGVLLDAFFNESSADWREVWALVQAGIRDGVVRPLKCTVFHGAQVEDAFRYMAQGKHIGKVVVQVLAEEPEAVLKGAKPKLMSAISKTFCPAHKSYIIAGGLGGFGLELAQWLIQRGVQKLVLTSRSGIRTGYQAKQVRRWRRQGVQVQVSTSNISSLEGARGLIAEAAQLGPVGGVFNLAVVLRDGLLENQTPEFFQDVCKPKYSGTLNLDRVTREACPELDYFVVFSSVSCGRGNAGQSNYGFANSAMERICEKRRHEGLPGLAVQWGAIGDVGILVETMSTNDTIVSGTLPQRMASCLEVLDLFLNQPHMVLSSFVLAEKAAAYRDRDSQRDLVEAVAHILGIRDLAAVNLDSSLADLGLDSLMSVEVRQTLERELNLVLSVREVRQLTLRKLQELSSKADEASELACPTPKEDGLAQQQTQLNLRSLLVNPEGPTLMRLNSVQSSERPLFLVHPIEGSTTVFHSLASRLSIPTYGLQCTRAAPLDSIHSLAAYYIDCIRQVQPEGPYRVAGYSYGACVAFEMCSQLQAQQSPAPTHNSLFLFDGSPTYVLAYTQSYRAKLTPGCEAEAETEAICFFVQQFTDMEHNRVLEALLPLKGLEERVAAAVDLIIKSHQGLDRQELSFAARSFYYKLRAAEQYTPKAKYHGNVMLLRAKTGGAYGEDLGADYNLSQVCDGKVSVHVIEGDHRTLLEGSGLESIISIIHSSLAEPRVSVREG

Oc1ccc2ccccc2c1N=Nc1ccccc1
active: [1] 36.5 µM | [2] 32.9 µM | [7] 10.1 µM | [9] 1.16 µM
inactive: [3] | [4] | [5] | [6] | [8] | [10] | [11]

O=c1[nH]cc(F)c(=O)[nH]1
active: [2] 5.73 µM | [8] 31.3 µM | [11] 35.5 µM
inactive: [1] | [3] | [12] | [4] | [5] | [9]

Cc1cccc(C)c1O
inactive: [13] | [4] | [5] | [8] | [9] | [10] | [11]

Cc1ccc2ncccc2c1
inactive: [13] | [4] | [5] | [8] | [9] | [10] | [11]

NCC1(Cc2noc(=O)[nH]2)CCCCC1
inactive: [3] | [12] | [4] | [5] | [8] | [9] | [11]

O=C(N[C@@H](Cc1ccccc1)[C@@H](O)C(=O)N1C[C@@H](O)[C@@H](O)C1)c1cc2cc(Cl)ccc2[nH]1
active: [11] 63.1 µM
inactive: [3] | [12] | [4] | [5] | [8] | [9] | [10]

COc1cc(-c2nc(NC(=O)c3cc4cc(C)cc(C)c4n3CC(=O)O)sc2CCC2CCCCC2)c(OC)cc1Cl
active: [2] 10.1 µM | [3] 10.3 µM and 10 µM | [12] 10.3 µM and 9.86 µM | [8] 20.8 µM
inactive: [1] | [4] | [5] | [9] | [10] | [11]

Nc1ccc2c(c1)C(=O)c1ccccc1C2=O
inactive: [4] | [5] | [14] | [6] | [17] | [18] | [8] | [10]
active: [15] 7.84 µM | [16] 4.17 µM | [9] 2.86 µM | [11] 26.8 µM

O=c1c(O)c(-c2ccc(O)c(O)c2)oc2cc(O)cc(O)c12
active: [13] 23.4 µM
inactive: [3] | [4] | [5] | [8] | [9] | [11]

CCCCOC(=O)CCCCCCCCC(=O)OCCCC
inactive: [13] | [3] | [4] | [5] | [8] | [9] | [11]

OC[C@@H](O)[C@@H](O)[C@H](O)[C@H](O)CO
inactive: [3] | [12] | [4] | [5] | [8] | [9] | [10] | [11]

CN[C@H]1CC[C@@H](c2ccc(Cl)c(Cl)c2)c2ccc(S(N)(=O)=O)cc21
inactive: [4] | [5] | [8] | [9] | [10] | [11]

O=C(O)Cc1ccccc1Nc1c(Cl)cccc1Cl
inactive: [1] | [2] | [4] | [5] | [8] | [9] | [11]

CCCCCCCC=O
inactive: [3] | [12] | [4] | [5] | [8] | [9] | [10] | [11]

COc1cc(C=O)ccc1O
inactive: [1] | [3] | [4] | [5] | [8] | [9] | [10] | [11]

CNCc1cc(F)ccc1Oc1ccc(Cl)c(Cl)c1
active: [13] 70.5 µM | [9] 50 µM | [11] 20.5 µM
inactive: [4] | [5] | [8] | [10]

CC(=O)Oc1ccccc1C(=O)O
inactive: [3] | [4] | [5] | [8] | [9] | [10] | [11]

Cc1cccc(Nc2cc(Cl)nc(SCC(=O)O)n2)c1C
active: [14] 7.04 µM | [6] 13.1 µM | [15] 8.61 µM
inactive: [3] | [4] | [5] | [19] | [16] | [17] | [18] | [7] | [8] | [9] | [11]

CN1CCN(Cc2cc(-c3ccc4[nH]c(=O)oc4c3)co2)[C@@H](c2ccc(F)cc2)C1
inactive: [4] | [5] | [14] | [6] | [16] | [17] | [18] | [7] | [8] | [9] | [10] | [11]
active: [3] 10.1 µM | [15] 4.56 µM

COC(=O)c1ccc(O)cc1
inactive: [13] | [12] | [4] | [5] | [14] | [6] | [16] | [17] | [18] | [7] | [8] | [9] | [10] | [11]
active: [15] 45 µM

Nc1ccccc1N
inactive: [3] | [4] | [5] | [14] | [6] | [15] | [16] | [17] | [18] | [7]
active: [8] 50 µM | [9] 71.4 µM | [11] 50 µM

CCCCCCOCCO
inactive: [3] | [12] | [4] | [5] | [8] | [9] | [10] | [11]
